Data reported in PubChem BioAssay (NCI).
This is part of a sample that, as a whole, favours compounds with a hit. Of some 83,000 tested, about 20% had one in any assay.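 Results are percent growth after 48 hours of single-concentration exposure. 100 means growth as in untreated cells, lower positive values show inhibition; negative values down to -100 show cell death.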 Values without a mark were called inactive. Activity calls are given as the source filed them.

The compounds below were run on SK-MEL-2 melanoma (assay: NCI-60 one-dose screen, 48 h (100 = growth as untreated, 0 = no growth, -100 = all killed)). Conditions: 10 µM unless noted.
Protocol: Growth inhibition of the SK-MEL-2 human tumor cell line is measured as a screen for anti-cancer activity. Cells are grown in 96 well plates and exposed to the test compound for 48 hours. Compounds are tested at a single concentration, which is 10^-5 M for most compounds. The reported endpoint is percent growth (GI% or GIPRCNT), where numbers from 0 - 100% represent growth inhibition, and numbers from -100% - 0 represent cell death. For example, a value of 40 represents 60% growth inhibition. A value of 0 means no net growth occurred over the course of the experiment. A value of -40 indicates 40% of cells at the beginning of the experiment died by the end of the experiment. A value of -100 means all cells are dead at the end of the experiment.
NCI-60 Human Tumor Cell Lines Screen was performed using the standard one-dose NCI protocol, which is described in more detail at https://dtp.cancer.gov/discovery_development/nci-60/default.htm.
Compounds with GIPRCNT values below 10 were considered active. Activity score was based on GIPRCNT using the following formula: […]
Score is 0 for GIPRCNT values of 100 or above, 50 for GIPRCNT values of 0, and 100 for GIPRCNT values of -100.

Compound | growth
Cc1ccc(NC(=O)Cn2cc(CN3CCN(c4ccnc5cc(Cl)ccc45)CC3)nn2)cc1 | 114%
CCOC(=O)n1ccn(C)c1=S | 97.8%
COc1ccc(C2CC(c3ccc(Nc4nc(Nc5ccccc5)nc(Nc5ccccc5)n4)cc3)=NN2C(C)=O)cc1 (stereo not given) | 68.5%
Nc1c(C(=O)Nc2ccccc2F)sc2nc3c(cc12)CCCC3 | 43.7%
CCN1C(=O)N(CC)C2C1NN=c1s/c(=C\c3ccccc3F)c(=O)n12 (stereo not given) | 37.2%
CC1(C)CC(=O)C2=C(C1)N(c1ccc(OC(F)(F)F)cc1)C(N)=C(C#N)C2c1ccc(Br)cc1F (stereo not given) | 88.6%
CCOC(=O)C1=C(c2ccccc2)N=C2SC=C(c3ccc(Cl)cc3)N2C1c1ccc(Cl)cc1 (stereo not given) | 98.2%
CN1CCN(C(=O)c2ccc(NC(=O)c3cc4c(nn3)NCCN4Cc3cc(Cl)ccc3Cl)cc2)CC1 | 78.8%
Cc1nc2sc(C(=O)Nc3cccc4ccccc34)c(N)c2cc1C(O)c1ccccc1 (stereo not given) | 25.3%
N#Cc1ccc(O)c(C2=NCC(c3cccc(Oc4ccccc4)c3)O2)c1 (stereo not given) | 7.46% (active)
Nc1nc(-c2ccc(Cl)cc2)nc2c1sc(=S)n2-c1ccccc1 | 83.7%
CCOC(=O)c1cc2c(n1C)-c1nc(NC(C)=O)sc1CCC2 | 89.9%
CCCCCCCCCCCCCCCCOCCCOP(=O)(O)C1CCCN(O)C1=O (stereo not given) | 36%
COc1c(C(=O)Nc2ccc(C)c(Br)c2)ccc2ccccc12 | 102%
Cc1[nH]c(=O)[nH]c(=O)c1Br | 148%
NC(=O)c1ccc(-c2c3ccccc3cc3c2ccc2ccccc23)cc1 | 43.7%
Cc1cc(C(=O)O)c(C)n1-c1cccc(C(=O)O)c1 | 18.8%
CCCCNCCCCCNc1cc(OC)cc2cccnc12 | 106%
CN(C)CCNC(=O)c1cc2c3cc(Cl)ccc3[nH]c2c2ncccc12 | 47.9%
O=C(OC(CO)C(=O)NC12CC3CC(CC(C3)C1)C2)c1ccc(Cl)cc1 (stereo not given) | 106%

Compound | growth
C[PH+](c1nc2ccccc2nc1[PH+](C)C(C)(C)C)C(C)(C)C.C[PH+](c1nc2ccccc2nc1[PH+](C)C(C)(C)C)C(C)(C)C.[Au+].[Cl-] (stereo not given) | -76.6% (active)
Cc1ccc2c(Cn3cc(CSc4nc5ccccc5o4)nn3)cc(=O)oc2c1 | 106%
CSc1nc(N)c(NS(=O)(=O)c2ccc(C(C)=O)cc2)c(=O)[nH]1 | 100%
COC(CC(F)F)c1cn(S(=O)(=O)c2ccc(C)cc2)c2ccccc12 (stereo not given) | 41.3%
COc1ccc(Cc2cnc(NC(=O)c3cc(C)oc3C)s2)cc1 | 47.7%
N#CC1=C(N)Oc2c(ccc3ccccc23)C1c1ccccc1 (stereo not given) | 43.1%
CC(C)(Sc1cc(C(C)(C)C)c(OC(=O)CCCC(=O)O)c(C(C)(C)C)c1)Sc1cc(C(C)(C)C)c(OC(=O)CCCC(=O)O)c(C(C)(C)C)c1 | 55.2%
CC1=C2[C@@H](CC1)[C@]1(C)O[C@@](C(C)C)(C[C@H]1OC(=O)[C@H](C)O)[C@H]2OC(=O)/C=C/c1ccccc1 | 80.6%
COc1ccc(/C=C/C(=O)c2ccc(Nc3ccnc4cc(Cl)ccc34)cc2)cc1 | 64.1%
NC(Cc1ccc(O)c([N+](=O)[O-])c1)C(=O)O (stereo not given) | 109%
S=c1sc2c(Cl)nc(-c3cccnc3)nc2n1-c1ccccc1 | 21.6%
CCOc1nc(-c2ccccc2)cc2c(O)c(C(=O)N/N=C/c3ccccc3)[nH]c(=O)c12 | 36.5%
O=c1scc(-c2ccc(C(F)(F)F)cc2)s1 | 77.8%
O=C(Nc1ccc(Oc2cccc(Cl)c2)c(Cl)c1)c1cnccn1 | 43.6%
CN(C)c1ccc(-c2c(C#N)c(N)nn2C(=O)c2ccc(NC(=O)c3ccccn3)cc2)cc1 | 105%
O=S(=O)(NCCCNc1nccc(-c2c(-c3ccc(F)c(O)c3)nc3occn23)n1)c1ccc(Cl)cc1 | 25.6%
O=C(CSc1nc2ccc([N+](=O)[O-])cc2[nH]1)Nc1ccc([N+](=O)[O-])cc1 | -5.26% (active)
O=C(/C=C/c1cccs1)Nc1ncc(Cc2ccccc2F)s1 | 46.5%
COc1ccc(F)cc1/C=C/C(=O)/C=C(/C=C/c1cc(F)ccc1OC)OB(F)F | 84.1%
C=CC(=O)N1CCN(c2cccc(Oc3nccc(Nc4nnc(-c5ccc(Br)cc5)s4)n3)c2)CC1 | 54.7%
